Records with an inconclusive call do not appear. Calls of active or inactive are those of the source. The calls were made as follows, unless noted: active = hit-call score of the fitted dose curve at least 0.9, where 1 is the maximum; inactive = score below 0.9.
Legend:
[1] = molecular target: Aryl hydrocarbon receptor (Homo sapiens) (UniProt P35869); assay: ATG_Ahr_CIS: Attagene CIS-FACTORIAL HepG2 Assay for human Aryl Hydrocarbon Receptor (Ahr) (AID 2282930); details: HepG2 AhR cis-factorial reporter transcription; actives raise or lower the signal
Aryl hydrocarbon receptor (Homo sapiens), sequence (P35869 whole entry, looked up): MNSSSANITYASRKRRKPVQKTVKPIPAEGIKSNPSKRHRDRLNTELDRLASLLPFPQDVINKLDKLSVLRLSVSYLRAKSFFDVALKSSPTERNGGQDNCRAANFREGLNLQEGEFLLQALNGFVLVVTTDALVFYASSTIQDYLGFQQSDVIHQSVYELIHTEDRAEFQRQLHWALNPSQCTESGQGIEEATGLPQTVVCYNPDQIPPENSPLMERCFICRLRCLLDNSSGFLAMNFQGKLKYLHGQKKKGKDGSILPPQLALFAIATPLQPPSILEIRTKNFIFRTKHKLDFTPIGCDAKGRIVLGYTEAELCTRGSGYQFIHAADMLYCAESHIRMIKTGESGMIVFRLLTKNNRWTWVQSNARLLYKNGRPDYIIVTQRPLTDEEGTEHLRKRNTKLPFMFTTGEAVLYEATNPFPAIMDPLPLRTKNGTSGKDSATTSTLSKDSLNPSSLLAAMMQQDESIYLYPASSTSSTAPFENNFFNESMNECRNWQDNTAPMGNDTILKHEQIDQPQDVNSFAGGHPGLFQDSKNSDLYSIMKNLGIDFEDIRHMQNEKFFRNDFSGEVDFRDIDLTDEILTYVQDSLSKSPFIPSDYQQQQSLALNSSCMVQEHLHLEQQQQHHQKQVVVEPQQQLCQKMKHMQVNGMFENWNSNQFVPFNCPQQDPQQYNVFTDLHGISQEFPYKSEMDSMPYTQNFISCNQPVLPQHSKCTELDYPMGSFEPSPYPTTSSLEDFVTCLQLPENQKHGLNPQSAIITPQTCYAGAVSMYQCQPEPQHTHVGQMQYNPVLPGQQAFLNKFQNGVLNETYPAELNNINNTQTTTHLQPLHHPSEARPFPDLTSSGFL
How it was run: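 Read-out: reporter mRNA quantified by RT-PCR with fluorescent primer extension and capillary electrophoresis. Human HepG2 liver cells carried transfected cis-promoter reporter units and were exposed to chemical for 24 h; gain or loss fitted relative to DMSO.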

[2] = ATG_AP_1_CIS: Attagene CIS-FACTORIAL HepG2 Assay for human Activator Protein 1 (AP-1) (AID 2282931); details: HepG2 Attagene cis-factorial AP-1 reporter mRNA; actives raise or lower the signal
How it was run: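 HepG2 cells transiently transfected with cis-element-driven multiplex reporter units; 24 h compound exposure. Reporter mRNA quantified by RT-PCR, FAM-labelled fragments resolved by capillary electrophoresis; bidirectional fit versus DMSO baseline.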

[3] = ATG_BRE_CIS: Attagene CIS-FACTORIAL HepG2 Assay for human Bone Morphogenetic Protein (BMP) Response Element (BRE) (AID 2282933); details: HepG2 BMP response element reporter, Attagene transcription factor profiling; actives raise or lower the signal
How it was run: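 Endogenous transcription factor activity read in transiently transfected HepG2 cells after 24 h chemical exposure. Bidirectional curve fitting against DMSO; readout is reporter transcript level by RT-PCR with capillary electrophoresis of labelled products.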

[4] = ATG_RORE_CIS: Attagene CIS-FACTORIAL HepG2 Assay for human RAR-related Orphan Receptor Element (RORE) (AID 2282959); details: HepG2 Attagene cis-factorial RORE reporter, mRNA; actives raise or lower the signal
How it was run: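 HepG2 cells transiently transfected with multiple cis-element reporter transcription units, exposed to chemical for 24 h. Reporter mRNA quantified by RT-PCR, 6-FAM primer-extension labeling, HpaI digestion and capillary electrophoresis; bidirectional fit versus DMSO baseline.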

[5] = ATG_TAL_CIS: Attagene CIS-FACTORIAL HepG2 Assay for human TAL Basal Promoter (AID 2282966); details: HepG2 Attagene cis-factorial TAL promoter reporter; actives raise or lower the signal;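 also: background control endpoint measuring basal TAL promoter reporter mRNA not a specific factor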
How it was run: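 RT-PCR plus capillary electrophoresis quantifies reporter mRNA induction in transiently transfected HepG2 cells after 24 h chemical treatment. DMSO serves as negative control and baseline for bidirectional fitting.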

[6] = ATG_TGFb_CIS: Attagene CIS-FACTORIAL HepG2 Assay for human Transforming Growth Factor (TGF) (AID 2282967); details: HepG2 Attagene CIS TGFb reporter, mRNA transcription; actives raise or lower the signal
How it was run: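 Endogenous TGFB1-linked transcription factor activity read as reporter mRNA via RT-PCR and capillary electrophoresis, 24 h after dosing transiently transfected HepG2 cells. Gain or loss of signal fitted relative to DMSO.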

[7] = ATG_VDRE_CIS: Attagene CIS-FACTORIAL HepG2 Assay for human Vitamin D Receptor Element (VDRE) (AID 2282968); details: HepG2 VDRE cis-reporter transcription, actives raise or lower the signal
How it was run: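 Cell-based multiplexed reporter format in human liver HepG2 cells, 24 h post-dose. Fluorescence from capillary electrophoresis of reporter cDNA gives the signal, with DMSO as negative control and baseline.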

[8] = molecular target: X-box-binding protein 1 (Homo sapiens) (UniProt P17861); assay: ATG_Xbp1_CIS: Attagene CIS-FACTORIAL HepG2 Assay for human X-box Binding Protein 1 (XBP1) (AID 2282972); details: HepG2 XBP1 cis-element reporter, Attagene multiplex; actives raise or lower the signal
X-box-binding protein 1 (Homo sapiens), sequence (P17861 whole entry, looked up): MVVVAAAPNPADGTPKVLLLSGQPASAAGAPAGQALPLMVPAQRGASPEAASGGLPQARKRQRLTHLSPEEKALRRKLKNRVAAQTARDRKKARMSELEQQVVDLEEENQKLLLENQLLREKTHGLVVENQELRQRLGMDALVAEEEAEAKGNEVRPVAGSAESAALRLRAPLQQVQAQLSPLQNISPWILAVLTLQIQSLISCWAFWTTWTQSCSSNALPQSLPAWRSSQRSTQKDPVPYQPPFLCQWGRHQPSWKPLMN
How it was run: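 After a 24-hour chemical exposure of HepG2 cells carrying cis-regulated reporters, reporter mRNA levels are assessed. Quantification uses RT-PCR, 6-FAM labelling and capillary electrophoresis. Gain- or loss-of-signal is fitted against DMSO.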

[9] = ATG_M_32_TRANS: Attagene TRANS-FACTORIAL HepG2 Assay for M32 Transcription Factor (Internal Marker) (AID 2282984; active = hit-call score of the fitted dose curve at least 0.9, where 1 is the maximum;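 also: transcript level of a background control reporter unit measured by RT-PCR and capillary electrophoresis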); details: HepG2 Attagene TRANS M32 internal marker reporter
How it was run: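 Capillary electrophoresis of 6-FAM-labelled reporter fragments gives the signal; data fitted for gain over DMSO negative control. Source: HepG2 cells bearing transient multiple reporter transcription units, 24 h exposure.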

[10] = ATG_NFI_CIS: Attagene CIS-FACTORIAL HepG2 Assay for human Nuclear Factor I (NFI) (AID 2282989); details: HepG2 cis-regulatory reporter, NFI response element transcription; actives raise or lower the signal
How it was run: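 Reporter transcripts were measured by RT-PCR with fluorescent primer extension and capillary electrophoresis 24 h post-treatment. HepG2 cells carried transiently transfected cis-regulated reporter constructs reporting endogenous factor activity; gain or loss fitted against DMSO baseline.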

[11] = molecular target: Myc proto-oncogene protein (Homo sapiens) (UniProt P01106); assay: ATG_Myc_CIS: Attagene CIS-FACTORIAL HepG2 Assay for human Myelocytomatosis (Myc) Proto-Oncogene Transcription Factor (AID 2282990); details: HepG2, Attagene cis-reporter transcription factor activity; actives raise or lower the signal
Myc proto-oncogene protein (Homo sapiens), sequence (P01106 whole entry, looked up, the tested form may be a part): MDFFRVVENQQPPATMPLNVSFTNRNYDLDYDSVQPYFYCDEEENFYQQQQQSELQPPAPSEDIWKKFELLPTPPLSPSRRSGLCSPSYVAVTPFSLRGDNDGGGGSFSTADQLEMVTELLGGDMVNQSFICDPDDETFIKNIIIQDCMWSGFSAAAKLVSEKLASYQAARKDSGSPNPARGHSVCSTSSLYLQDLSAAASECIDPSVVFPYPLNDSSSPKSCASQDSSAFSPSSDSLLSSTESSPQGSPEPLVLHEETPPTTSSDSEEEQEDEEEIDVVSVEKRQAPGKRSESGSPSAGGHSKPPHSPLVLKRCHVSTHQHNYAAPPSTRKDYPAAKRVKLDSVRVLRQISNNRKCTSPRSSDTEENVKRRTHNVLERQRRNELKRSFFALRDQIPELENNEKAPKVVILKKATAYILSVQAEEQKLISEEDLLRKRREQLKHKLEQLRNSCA
How it was run: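 Read-out: fluorescent reporter mRNA fragments resolved by capillary electrophoresis after RT-PCR. Human HepG2 liver cells carried transfected cis-element reporter units and were dosed for 24 h. Gain or loss of signal fitted relative to DMSO baseline.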

[12] = ATG_NF_kB_CIS: Attagene CIS-FACTORIAL HepG2 Assay for human Nuclear Factor Kappa B (NF-kB) (AID 2282991); details: HepG2 Attagene cis-factorial NF-kB reporter mRNA; actives raise or lower the signal
How it was run: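 HepG2 cells transiently transfected with multiplexed cis-element reporter units measuring endogenous transcription factor activity; reporter mRNA read 24 h after dosing by RT-PCR, fluorescent labelling, HpaI digestion and capillary electrophoresis. Bidirectional fit against DMSO baseline.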

[13] = ATG_NRF2_ARE_CIS: Attagene CIS-FACTORIAL HepG2 Assay for human Nuclear Factor Erythroid 2 Related Factor 2 (NFR2) response to Antioxidant Response Elements (ARE) (AID 2282992); details: HepG2 Attagene ARE/NRF2 reporter, transcription factor activity; actives raise or lower the signal;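 as to AC50: reporter mRNA level measured by RT-PCR and capillary electrophoresis fluorescence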
How it was run: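 Cis-factorial assay: transfected HepG2 reporter library, 24 h dosing, mRNA readout via RT-PCR/CE; DMSO-referenced bidirectional analysis.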

[14] = ATG_Oct_MLP_CIS: Attagene CIS-FACTORIAL HepG2 Assay for human Octamer-Binding Transcription Factor (Oct) (AID 2282993); details: HepG2 Attagene cis-factorial Oct reporter, mRNA; actives raise or lower the signal
How it was run: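 Readout is reporter transcript level from RT-PCR with fluorescent primer extension and capillary electrophoresis, fitted in both directions against DMSO. Transfected HepG2 reporter units report endogenous factor activity after 24 h dosing.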

[15] = molecular target: Peroxisome proliferator-activated receptor gamma (Homo sapiens) (UniProt P37231); assay: ATG_PPARg_TRANS: Attagene TRANS-FACTORIAL HepG2 Assay for human Peroxisome Proliferator-activated Receptor-gamma (PPARg) (AID 2283007; active = hit-call score of the fitted dose curve at least 0.9, where 1 is the maximum)
Peroxisome proliferator-activated receptor gamma (Homo sapiens), sequence (P37231 whole entry, looked up, the tested form may be a part): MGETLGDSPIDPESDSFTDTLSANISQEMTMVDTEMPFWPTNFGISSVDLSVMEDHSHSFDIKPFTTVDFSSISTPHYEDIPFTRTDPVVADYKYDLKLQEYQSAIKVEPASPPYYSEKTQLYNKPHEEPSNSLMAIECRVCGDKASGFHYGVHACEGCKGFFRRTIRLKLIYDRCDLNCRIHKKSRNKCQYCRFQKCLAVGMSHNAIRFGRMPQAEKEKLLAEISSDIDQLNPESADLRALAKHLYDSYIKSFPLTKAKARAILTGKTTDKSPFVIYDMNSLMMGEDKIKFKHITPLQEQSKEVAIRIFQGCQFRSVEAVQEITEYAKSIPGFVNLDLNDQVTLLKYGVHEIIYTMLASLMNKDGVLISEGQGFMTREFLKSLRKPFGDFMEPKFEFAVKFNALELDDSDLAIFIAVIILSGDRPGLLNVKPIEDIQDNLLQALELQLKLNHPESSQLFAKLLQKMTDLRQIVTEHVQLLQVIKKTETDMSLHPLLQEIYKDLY
How it was run: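 HepG2 cells transiently transfected with multiplexed GAL4-UAS reporter units and exogenous chimeric NR-Gal4 proteins; reporter mRNA quantified after 24 h compound exposure by RT-PCR, fluorescent labelling, HpaI digestion and capillary electrophoresis; gain-of-signal fitted versus DMSO baseline.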

[16] = molecular target: Nuclear receptor subfamily 1 group I member 2 (Homo sapiens) (UniProt O75469); assay: ATG_PXR_TRANS: Attagene TRANS-FACTORIAL HepG2 Assay for human Pregnane X Receptor (PXR) (AID 2283008; active = hit-call score of the fitted dose curve at least 0.9, where 1 is the maximum)
Nuclear receptor subfamily 1 group I member 2 (Homo sapiens), sequence (O75469 whole entry, looked up, the tested form may be a part): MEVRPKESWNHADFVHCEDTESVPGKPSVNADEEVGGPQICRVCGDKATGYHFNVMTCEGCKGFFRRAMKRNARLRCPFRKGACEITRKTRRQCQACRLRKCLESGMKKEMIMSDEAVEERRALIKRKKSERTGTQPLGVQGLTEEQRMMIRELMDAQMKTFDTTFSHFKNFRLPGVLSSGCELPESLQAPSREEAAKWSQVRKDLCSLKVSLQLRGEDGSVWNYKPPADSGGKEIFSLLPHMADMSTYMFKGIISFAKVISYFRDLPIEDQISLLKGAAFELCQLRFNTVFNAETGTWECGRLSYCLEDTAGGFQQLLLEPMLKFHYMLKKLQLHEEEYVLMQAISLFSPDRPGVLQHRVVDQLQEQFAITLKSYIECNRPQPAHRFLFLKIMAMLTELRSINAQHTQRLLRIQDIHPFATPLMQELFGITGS
How it was run: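 Fluorescence intensity of FAM-labelled, HpaI-digested reporter amplicons, separated by capillary electrophoresis, quantifies induction. HepG2 cells with PXR-Gal4 trans-reporter system were exposed 24 h; DMSO defines baseline.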

[17] = ATG_XTT_Cytotoxicity: Cytotoxicity Assessment in the Attagene TRANS-FACTORIAL HepG2 Assay (AID 2283584; active = hit-call score of the fitted dose curve at least 0.9, where 1 is the maximum;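 as to AC50: cells exposed to compound for 24 h before reading; active means loss of viability signal versus DMSO baseline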)
How it was run: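 Viability endpoint from XTT after 24 h chemical exposure of reporter-transfected human HepG2 liver cells; signal loss fitted relative to DMSO negative control.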

[18] = ATG_GLI_CIS: Attagene CIS-FACTORIAL HepG2 Assay for human Zinc Finger Protein GLI1 (AID 2282945); details: HepG2, Attagene cis-factorial reporter mRNA, GLI element; actives raise or lower the signal
How it was run: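 Transiently transfected HepG2 cells report endogenous transcription factor activity via cis-element-driven reporter units. After 24 h compound exposure, reporter mRNA was measured by RT-PCR with capillary electrophoresis; bidirectional fitting against DMSO baseline.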

[19] = molecular target: Paired box protein Pax-6 (Homo sapiens) (UniProt P26367); assay: ATG_Pax6_CIS: Attagene CIS-FACTORIAL HepG2 Assay for human Paired Box 6 (PAX6) (AID 2282956); details: HepG2 CIS-FACTORIAL PAX6 reporter transcription, RNA readout; actives raise or lower the signal
Paired box protein Pax-6 (Homo sapiens), sequence (P26367 whole entry, looked up): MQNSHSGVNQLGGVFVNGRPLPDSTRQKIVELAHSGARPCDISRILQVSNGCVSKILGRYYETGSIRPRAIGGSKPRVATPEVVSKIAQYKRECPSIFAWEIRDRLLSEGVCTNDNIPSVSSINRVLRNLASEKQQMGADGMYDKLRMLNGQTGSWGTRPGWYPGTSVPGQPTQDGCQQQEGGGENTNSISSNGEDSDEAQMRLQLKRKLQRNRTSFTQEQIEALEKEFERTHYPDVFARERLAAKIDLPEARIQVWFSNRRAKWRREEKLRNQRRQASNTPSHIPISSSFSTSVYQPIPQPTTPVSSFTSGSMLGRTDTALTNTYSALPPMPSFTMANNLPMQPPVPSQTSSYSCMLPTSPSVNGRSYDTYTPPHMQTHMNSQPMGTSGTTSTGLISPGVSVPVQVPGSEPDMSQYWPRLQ
How it was run: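 After twenty-four hours of chemical exposure, transfected HepG2 cells are harvested for RNA. Cis-promoter reporter transcripts are amplified, fluorescently labelled and sized by capillary electrophoresis, with gain and loss of signal scored against DMSO.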

[20] = molecular target: Cellular tumor antigen p53 (Homo sapiens) (UniProt P04637); assay: ATG_p53_CIS: Attagene CIS-FACTORIAL HepG2 Assay for human p53 Transcription Factor (AID 2282994); details: HepG2 p53 cis-element reporter, Attagene mRNA; actives raise or lower the signal
Cellular tumor antigen p53 (Homo sapiens), sequence (P04637 whole entry, looked up): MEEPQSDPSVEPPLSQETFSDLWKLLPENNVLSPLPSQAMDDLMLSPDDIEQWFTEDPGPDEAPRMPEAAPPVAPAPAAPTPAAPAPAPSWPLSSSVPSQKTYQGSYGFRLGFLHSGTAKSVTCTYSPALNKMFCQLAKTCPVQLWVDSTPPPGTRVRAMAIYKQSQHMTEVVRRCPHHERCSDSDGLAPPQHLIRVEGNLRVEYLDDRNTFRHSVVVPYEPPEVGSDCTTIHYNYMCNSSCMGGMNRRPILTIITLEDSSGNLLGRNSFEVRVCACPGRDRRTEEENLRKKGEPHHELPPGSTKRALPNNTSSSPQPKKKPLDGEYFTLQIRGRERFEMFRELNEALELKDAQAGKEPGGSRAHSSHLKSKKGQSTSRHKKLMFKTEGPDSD
How it was run: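 Using HepG2 hepatoma cells carrying cis-acting multiplexed reporters, mRNA induction is detected after a 24 h exposure. Gain- and loss-of-signal responses are fitted relative to DMSO-treated cells.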

Measured: AC50

CCCCCCCCCCCCCCCC[N+](C)(C)C
active: [1] 35.5 µM | [2] 100 µM | [5] 138 µM | [7] 9.16 µM | [12] 53.4 µM | [14] 26.8 µM | [15] 27.4 µM | [17] 36.9 µM
not listed: [18] | [19] | [20]
inactive: all other assays above

CCCCCc1cc(O)cc(O)c1
active: [19] 146 µM | [4] 50.4 µM | [5] 100 µM | [7] 16 µM | [8] 51.7 µM | [13] 43.5 µM | [14] 60.8 µM | [15] 10.5 µM | [16] 11.1 µM
not listed: [6]
inactive: all other assays above

C=CC(=O)OCCCCOC(=O)C=C
active: [2] 186 µM | [19] 52.4 µM | [7] 33.5 µM | [12] 35.3 µM | [13] 24.6 µM | [14] 37.7 µM | [20] 163 µM | [15] 2.14 µM
not listed: [4]
inactive: all other assays above

O=C(CCN1CC1)OCC(CO)(COC(=O)CCN1CC1)COC(=O)CCN1CC1
not listed: [7] | [9] | [16] | [18] | [19]
inactive: all other assays above

CCC(C)c1cc(C(C)(C)C)cc(-n2nc3ccccc3n2)c1O (stereo not given)
inactive: all assays above

COC(=O)c1ccccc1S(=O)(=O)NC(=O)Nc1nc(C)cc(C)n1
not listed: [3] | [4] | [6] | [17] | [20]
inactive: all other assays above

C=CCN(CC=C)C(=O)C(Cl)Cl
active: [13] 50.9 µM
not listed: [9]
inactive: all other assays above

CC[N+](=O)[O-]
not listed: [3] | [9] | [17]
inactive: all other assays above

CC1(C)C(=O)NC(=O)NC1=O
not listed: [19]
inactive: all other assays above

Cc1ccc(C)c2ccccc12
active: [1] 27.7 µM | [16] 51.3 µM
not listed: [12] | [20]
inactive: all other assays above

CC(=O)C=Cc1ccccc1
active: [2] 133 µM | [3] 74.5 µM | [19] 130 µM | [7] 100 µM | [12] 163 µM | [13] 56.5 µM | [14] 100 µM | [15] 27 µM | [16] 35.9 µM
not listed: [9] | [20]
inactive: all other assays above

CC(C)(C)C(O)C(Oc1ccc(-c2ccccc2)cc1)n1cncn1 (stereo not given)
active: [2] 44.2 µM | [6] 0.672 µM | [7] 9 µM | [13] 41.6 µM | [20] 44 µM | [15] 14.3 µM | [16] 1.78 µM
inactive: all other assays above

CC(C)[C@@H](C(=O)O[C@@H](C#N)c1cccc(Oc2ccccc2)c1)c1ccc(Cl)cc1
active: [16] 0.752 µM
not listed: [7] | [17] | [19]
inactive: all other assays above

Nc1ccc([N+](=O)[O-])cc1N
active: [1] 24.7 µM | [13] 7.53 µM
not listed: [3] | [6] | [12]
inactive: all other assays above
